Screening data: PubChem BioAssay, several laboratories
KKLEB tox: reduces viability of KKLEB cystic fibrosis airway cells; KKLEB CF airway cells viability, ATPlite luminescence, overnight; hits give low values; cells stimulated with P. aeruginosa culture filtrate; AID 602141; 360,000 compounds, 0.36% hits; activity change (cytotoxicity), % at 5 µM;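 active = corrected activity change at or below -50% at 5 µM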
CHOP inh: CHOP inhibition in unfolded protein response | CHO-K1 CHOP-promoter luciferase, tunicamycin-induced, 15-18 h | inhibition, % at 10 µM | 220,000 compounds, 3.8% hits;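 active = compounds that reduced the stress-induced luciferase reporter signal by more than about 70% of percent inhibition, limit read from the data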;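 also: 0% = tunicamycin plus vehicle and 100% = wells without tunicamycin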
Peg3 promoter: inhibitors of Peg3 promoter; inhibition, % at 20 µM; HeLa PEG-Prom luciferase reporter, luminescence, overnight; 360,000 compounds, 1.7% hits;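 active = inhibition of at least 50% at 20 µM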
CF NFkB inh: inhibitors of cystic fibrosis induced NF-kB. inhibition, % at 5 µM. AID 588850. 360,000 compounds, 0.86% hits. KKLEB NF-kB-GFP reporter, PAF-induced, GFP fluorescence overnight;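 active = at least 50% inhibition at 5 µM, scaled per plate between neutral and stimulator controls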;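 also: PAF is a Pseudomonas aeruginosa culture filtrate used as stimulus; plate controls were PAF-stimulated DMSO wells for no effect and unstimulated DMSO wells for full effect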
HIF-2a inh: blocks HIF-2a reporter activity. AID 624352. 360,000 compounds, 0.72% hits. inhibition, % at 18.8 µM. 786-0 RCC cells HIF-2a reporter, luciferase luminescence, overnight;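 active = inhibition of the luminescence signal of 40% or more relative to plate controls, in a single-dose primary screen at 18.75 µM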
TRPM1 prom inh: MITF TRPM1 promoter inhibition in SK-MEL-5 cells; SK-MEL-5 TRPM1 promoter luciferase, 24 h; inhibition, % at 12.5 µM; 330,000 compounds, 0.83% hits;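 active = mean inhibition across replicates of 60% or more, whatever share of single replicates reaches that level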
CF NFkB conf: confirmation of cystic fibrosis induced NF-kB inhibitors; shares compounds with CF NFkB inh; KKLEB CF airway cells, PAF-induced NF-kB-GFP fluorescence, overnight; inhibition, % at 5 µM; 1,300 compounds, 64% hits; in the data active = inhibition above about 40%;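 also: stimulus PAF is a Pseudomonas aeruginosa filtrate and not platelet activating factor; plate controls were DMSO wells with stimulus for no effect and unstimulated DMSO wells for full effect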
Active calls of the source: *; x = no result shown. Most compounds without a hit are left out; they make up all but 4.3% or so of the library.

SMILES	KKLEB tox	CHOP inh	Peg3 promoter	CF NFkB inh	HIF-2a inh	TRPM1 prom inh	CF NFkB conf
O=S(=O)(/N=C(/c1ccccc1)N1CCCCC1)c1ccccc1	8.1	8.1	2.4	2.5	11.7	-3.4	x
CCCCCC1CCC(C(=O)NCCN2CCOCC2)CC1 (stereo not given)	-4.3	x	-7.9	-11.4	18.1	-1.1	x
CCc1cc2c(Sc3nc4ccccc4s3)ncnc2s1	-46.2	-9.1	14.9	66.7*	-4.9	16.1	89.4*
COc1ccc(C(=O)CC(=O)c2ccccc2O)cc1	-4.0	x	-272.9	0.9	-222.5	-67.9	x
COc1ccc(NCc2nnc(SCC(=O)c3ccc(OC)cc3)o2)cc1	2.6	1.2	-27.9	-0.6	-23.3	3.0	x
Cn1nccc1C(=O)Nc1cc(Cl)ccc1Cl	12.1	x	-6.2	69.5*	14.2	x	38.1
O=C(Nc1nnc(C(F)(F)F)s1)c1ccc(Br)s1	-20.3	65.5	-179.6	53.9*	-240.4	-30.0	83.0*
CCC(=O)Nc1nc(C)c(-c2csc(Nc3cccc(C(=O)O)c3)n2)s1	9.9	6.8	-39.4	4.2	-14.1	3.0	x
O=C1/C(=C\c2ccc(O)c(O)c2)SC(=S)N1Cc1ccccc1	-3.4	x	23.1	-33.7	-142.2	0.8	x
COc1cc(C2CC(=O)c3cnc(NC(=O)c4ccco4)nc3C2)cc(OC)c1OC (stereo not given)	-7.8	x	21.8	10.9	9.8	-4.4	x
COc1ccc(/C=C/C(=O)c2cc(F)ccc2OC(=O)c2ccccc2C)cc1OC	-27.0	-32.2	19.3	54.2*	24.5	48.6	45.4*
Cc1cc(C)c(C(N)=O)c(Nc2cccc3ccccc23)n1	-8.0	37.3	-3.6	50.4*	8.2	25.5	24.1
O=C(CN1C(=O)NC2(CCCC2)C1=O)OCCOc1ccc(Br)cc1	-1.5	x	6.7	13.5	-6.2	2.4	x
C/C(=N/NC(=O)c1cc(-c2cccc([N+](=O)[O-])c2)n[nH]1)c1cccc(O)c1	-12.2	29.5	12.3	56.6*	13.8	0.3	36.8
COc1ccc(CCn2c(=N)c(C(=O)NC3CCCCC3)cc3c(=O)n4ccccc4nc32)cc1	-9.8	x	10.2	6.2	6.3	52.8	x
O=C(Nc1cccc(Cl)c1)c1cccc(Oc2ccc([N+](=O)[O-])cc2Cl)c1	-1.5	66.6	33.7	22.7	-40.1	12.2	x
Cc1occc1C(=O)NN1C(=O)C2C3CCC(O3)C2C1=O (stereo not given)	8.8	38.1	-3.0	25.9	4.8	2.5	x
COc1ccc(/C=N/N2C(=O)CSC2=S)cc1	0.8	34.2	-7.5	-20.1	-8.9	-8.6	x
CCN1CCC(O)(C#Cc2ccccc2)CC1	2.9	x	15.0	1.9	-2.6	-1.4	x
Cc1nn2c(-c3ccccn3)ccnc2c1Cl	-2.1	-8.9	5.5	-11.2	-7.4	0.7	x
CN(C)c1ccc(-c2nn3c(-c4ccccc4Cl)nnc3s2)cc1	-35.3	x	9.3	54.1*	-16.6	28.1	68.5*
COc1ccc(-n2nc(C(=O)NCC(=O)NCCCN3CCOCC3)c3ccccc3c2=O)cc1	12.2	x	15.4	60.6*	14.7	-2.5	14.8
COc1ccc(OC)c(C2CC(=O)c3c([nH]c(C(=O)OC(C)C)c3C)C2)c1 (stereo not given)	-12.4	x	-29.6	61.0*	-37.5	20.9	86.3*
CN(C)c1ccc(/C=C/c2cccc[n+]2[O-])cc1	-4.8	-6.4	-202.1	-2.9	-251.5	-90.6	x
COc1cc(OC)nc(Nc2nc(C(N)c3ccccc3Cl)cs2)n1 (stereo not given)	-36.0	x	37.8	50.0*	12.1	x	8.4
SMILES	KKLEB tox	CHOP inh	Peg3 promoter	CF NFkB inh	HIF-2a inh	TRPM1 prom inh	CF NFkB conf
CCOc1cccc(-c2c(C(=O)N/N=C/c3ccoc3)nnn2-c2nonc2N)c1	-14.8	x	5.7	-8.6	3.3	-9.2	x
CCN1CCN(Cc2ccc(NC(=O)c3ccc(C)c(NC(=O)C(=O)c4c[nH]c5ccccc45)c3)cc2C(F)(F)F)CC1	-9.6	92.5*	96.8*	70.4*	11.3	82.4*	70.8*
CC(C)C[C@@H](CNCC(=O)[C@H](Cc1ccccc1)NC(=O)c1[nH]cnc1C(=O)N[C@H](CN)CC(C)C)NC(=O)c1nc[nH]c1C(=O)N[C@@H](CC(=O)O)C(=O)O	-10.6	x	-7.9	-10.8	-11.9	0.4	x
Cc1ccc(NC(=O)COc2ccc(N(C)C(=O)C(C)(C)C)cc2)cc1S(=O)(=O)N1CCCCC1	-3.9	x	36.8	14.7	10.8	25.0	x
Fc1cccc(Cc2c(-c3ccco3)nc3ccc(Cl)cn23)c1	2.4	x	-23.0	63.2*	-30.0	x	-40.9
COc1cccc(/C=N/n2c(C3CCCCC3)n[nH]c2=S)c1	-12.0	x	18.0	60.4*	7.2	-0.4	76.8*
Cc1cccc(-n2c(SCc3ccc([N+](=O)[O-])cc3)nnc2-c2c[nH]c3ccccc23)c1	-40.3	24.6	19.7	51.3*	17.8	9.9	20.9
Cc1ccccc1/C=N/Nc1nc2ccccc2c(=O)n1O	3.0	-19.2	-131.4	10.1	-199.4	-50.4	x
CCCc1nc(Cl)c(C#N)c2c1CCCC2	-12.5	59.6	-5.7	68.3*	18.0	-12.8	75.9*
O=C(c1ccccc1)C1OC1C(=O)c1ccccc1 (stereo not given)	-12.5	x	-17.9	56.1*	-55.5	36.0	53.9*
CCCOc1ccc(/C=N/Nc2ccccc2[N+](=O)[O-])c(O)c1	-1.5	41.3	26.4	-16.3	5.0	56.7	x
CC1=C(C(=O)Nc2cc(C(=O)NCCC(C)C)ccc2C)SCCO1	3.9	x	12.8	-11.8	13.4	1.3	x
CCOC(=O)[C@@H]1[C@H]2COc3ccccc3[C@@H]2N2C(=O)N(c3ccc(OC)cc3)C(=O)[C@@]12C	14.3	x	-4.4	-23.9	10.9	-4.0	x
Cc1ccc(-c2nc3c(Cl)cc(C(F)(F)F)cn3c2Cc2cccc(F)c2)cc1	-3.7	x	-50.2	4.1	-34.4	x	x
CCc1nc(Cl)c(C#N)c2c1CSC(C)(C)C2	-21.1	4.9	4.0	57.5*	21.7	-7.3	42.1*
Cc1ccc(NC(=O)c2cccc3c2C(=O)N(C2CCCCC2)C3)c(C)c1	-0.8	x	-2.6	17.2	3.9	4.9	x
COc1cccc(-c2cnc3c(NC=O)cc(-c4ccc(OC)cc4OC)cn23)c1	-40.0	x	-11.3	63.2*	-9.7	x	76.0*
CCOC(=O)N1C(=O)[C@](c2ccc(Cl)cc2)(C(C)C)N1C(=O)OCC	-5.7	x	67.9*	51.0*	25.9	39.3	8.9
CC(C)=CCc1c(O)cc(O)c2c1OC(c1ccc(O)cc1)CC2=O (stereo not given)	-12.4	x	24.7	52.6*	13.8	-13.7	71.8*
